Hit rate of the full screen: of about 310,000 compounds, about 14,000 (4.5%) showed an effect of 50% or more. Effects have a minus sign here. This excerpt belongs to a sample that is enriched for strong results.
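Also: peak tail current of the secondary pulse compared with the same well before compound.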

The target of the experiment is human ether-à-go-go-related gene (hERG) potassium channel (human, UniProt Q12809). In words: primary screen, population patch clamp on CHO cells stably expressing hERG; higher = less effect of the substance.
Sequence of human ether-à-go-go-related gene (hERG) potassium channel (Q12809 whole entry, looked up): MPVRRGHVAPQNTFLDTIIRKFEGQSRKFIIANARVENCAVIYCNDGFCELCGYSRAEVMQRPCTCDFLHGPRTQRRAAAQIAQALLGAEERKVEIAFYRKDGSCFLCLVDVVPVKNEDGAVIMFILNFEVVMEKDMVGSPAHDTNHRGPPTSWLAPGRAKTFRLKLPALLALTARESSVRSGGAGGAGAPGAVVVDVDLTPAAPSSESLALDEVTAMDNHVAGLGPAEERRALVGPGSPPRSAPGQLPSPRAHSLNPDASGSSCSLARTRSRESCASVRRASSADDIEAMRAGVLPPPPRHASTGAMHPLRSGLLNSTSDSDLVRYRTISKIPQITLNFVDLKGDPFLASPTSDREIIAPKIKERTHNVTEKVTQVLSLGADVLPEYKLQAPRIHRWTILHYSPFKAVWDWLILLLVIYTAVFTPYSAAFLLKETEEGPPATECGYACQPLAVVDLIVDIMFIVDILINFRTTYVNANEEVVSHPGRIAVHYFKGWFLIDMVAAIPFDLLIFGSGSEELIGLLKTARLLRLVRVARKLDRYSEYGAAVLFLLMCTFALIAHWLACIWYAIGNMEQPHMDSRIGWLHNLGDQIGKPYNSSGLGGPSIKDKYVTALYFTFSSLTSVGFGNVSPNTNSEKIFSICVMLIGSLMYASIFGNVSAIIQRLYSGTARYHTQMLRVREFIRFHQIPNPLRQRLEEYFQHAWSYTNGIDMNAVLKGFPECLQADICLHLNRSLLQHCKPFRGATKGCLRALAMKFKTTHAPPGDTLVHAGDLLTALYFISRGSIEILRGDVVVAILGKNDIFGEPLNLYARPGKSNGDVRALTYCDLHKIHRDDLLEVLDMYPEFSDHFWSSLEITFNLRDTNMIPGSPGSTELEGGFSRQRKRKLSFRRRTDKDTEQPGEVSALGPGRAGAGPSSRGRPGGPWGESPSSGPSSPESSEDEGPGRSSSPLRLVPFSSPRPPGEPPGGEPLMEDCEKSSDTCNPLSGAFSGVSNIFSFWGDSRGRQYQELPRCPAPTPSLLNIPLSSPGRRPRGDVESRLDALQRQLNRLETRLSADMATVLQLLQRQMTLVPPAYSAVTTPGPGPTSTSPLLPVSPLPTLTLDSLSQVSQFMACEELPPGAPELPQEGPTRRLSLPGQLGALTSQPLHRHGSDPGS
With `CN(CC(O)COCc1ccc2c(c1)OCO2)C1CCCCC1.Cl` (centres unmarked), the “hERG current change (%, negative = inhibition) at 10uM” value is recorded as -20.6%.
Turning to `CCCCN(CC)CCNC(=O)c1cn(C)c(=O)c2c1c1ccccc1n2C`, the “hERG current change (%, negative = inhibition) at 10uM” value came out at -24.6%.
The value for `CC(C)Cc1ccc(CN2CCCC(NC(=O)CCCN3CCCC3=O)C2)cc1` (centres unmarked) was -25.8%; that for `CC(C)[C@H](NC(=O)N1CCC(Cc2ccccc2)CC1)C(=O)O` was 6.12%.
As for `COc1cccc(-c2cc(C(=O)NC3CCCC3)c3ccccc3n2)c1`, the “hERG current change (%, negative = inhibition) at 10uM” value is reported as -36.8%.
Turning to `Cc1cc(C(=O)CSc2nn3c(=O)c(C(C)(C)C)nnc3s2)c(C)n1C`, the “hERG current change (%, negative = inhibition) at 10uM” value is reported as 9.61%.
On to `CC(C)[C@@H](CSc1ccccc1)N1CCN(Cc2ccccc2)CCC1=O`, for which the “hERG current change (%, negative = inhibition) at 10uM” value was -63.4%.
Take `CCOC(=O)Cn1cc(C(=O)c2ccccc2F)c2ccccc21`: the “hERG current change (%, negative = inhibition) at 10uM” value was -71%.
As for `CCCc1oc(C(=O)O)cc1CN.Cl`, the “hERG current change (%, negative = inhibition) at 10uM” value is on record as 5.96%.
To `CCOC(=O)C1=C(C)N=C2SCCC(=O)N2C1c1cccs1` (centres unmarked) belongs -10.2%; to `COc1ccc(C(=O)N2CCOCC2)cc1S(=O)(=O)N1CCCc2ccccc21`, -31.4%; to `O=C(CSc1nnc(-c2cccnc2)n1Cc1ccco1)N1c2ccccc2Sc2ccccc21`, -33.7%.
To `Cc1cc(=O)[nH]c2nnnn12` belongs 4.44%; to `COc1cccc2cc(/C(C)=N/NC(=O)c3ccco3)oc12`, -52.2%.
With `O=C(O)COc1ccc(/C=C2/SC(=S)N(Cc3ccccc3)C2=O)cc1`, the “hERG current change (%, negative = inhibition) at 10uM” value is on record as 17.3%.
To `O=C(O)CSc1nc(SCc2ccccc2Cl)nc2c1CCCC2` belongs 15.4%; to `O=C1CC(O)(C(F)(F)F)Oc2c1ccc1ccccc21` (centres unmarked), 7.95%; to `CCOC(=O)/C(=C/c1ccccc1)NC(=O)c1ccco1`, -7.55%.
Turning to `CC(C)(C)c1nnc(N/N=C/c2ccccc2O)n(N)c1=O`, the “hERG current change (%, negative = inhibition) at 10uM” value is on record as -35%.
To `COc1cc(CNCCN2CCOCC2)ccc1OCc1cccc(Cl)c1.Cl` belongs -63.2%; to `O=C(NCCS(=O)(=O)N1CCN(c2cccc(Cl)c2)CC1)C1CCCC1`, -79%; to `COc1ccccc1NC(=O)CON=C(N)CC(=O)NC1CCCCC1`, -1.99%.
For `Cc1ccc(CNC(=O)CCCn2nc(C)c3c(C)n(-c4ccccc4)nc3c2=O)cc1`, the “hERG current change (%, negative = inhibition) at 10uM” value is 5.48%.
As to `Fc1ccc(-c2n[nH]c(=S)n2Cc2ccccc2)cc1`, the “hERG current change (%, negative = inhibition) at 10uM” value is reported as 7.48%.
With `Cc1ccc(C2=NOC(C)(c3nnc(Cc4ccccc4)o3)C2)cc1` (centres unmarked), the “hERG current change (%, negative = inhibition) at 10uM” value is -15.2%.
On to `COC(=O)c1c(C)oc2cc(Br)c(OCC(=O)C(C)(C)C)cc12`, for which the “hERG current change (%, negative = inhibition) at 10uM” value is 6.12%.
As to `Cc1ccccc1N1CCN(C2CCCN(C(=O)COc3ccccc3)C2)CC1` (centres unmarked), the “hERG current change (%, negative = inhibition) at 10uM” value is given as -62.7%.
With `O=C(OCc1ccc(Br)cc1)c1cccnc1`, the “hERG current change (%, negative = inhibition) at 10uM” value is -5.96%.
As for `CC(=O)c1cccc(N/C=C\c2nnnn2-c2ccc(F)cc2)c1`, the “hERG current change (%, negative = inhibition) at 10uM” value is 0.338%.
On to `CC1CCCCN1CCNC(=O)c1cc2c(-c3ccccc3F)nn(C)c2s1` (centres unmarked), for which the “hERG current change (%, negative = inhibition) at 10uM” value is on record as -56.1%.
Consider `COc1cc(C(=O)NC(=S)Nc2nccs2)cc(OC)c1OC`, for which the “hERG current change (%, negative = inhibition) at 10uM” value is 17.7%.
Regarding `CN(C)c1cc(-c2ccc(C#N)cc2)oc(=O)c1Cl`, the “hERG current change (%, negative = inhibition) at 10uM” value was -50.1%.
In the case of `Cc1cc(NC(=O)c2cccs2)ncc1NC(=O)C(C)(C)C`, the “hERG current change (%, negative = inhibition) at 10uM” value is listed as 9.59%.
As to `Cn1c(=O)[nH]c(=O)c2c1nc(CN1CCN(c3ccccc3F)CC1)n2CCCc1ccccc1`, the “hERG current change (%, negative = inhibition) at 10uM” value is listed as -33.7%.
To `O=C1C=C(c2ccc3ncccc3c2)C[C@@H](c2ccc(Cl)cc2)C1` belongs -3.34%; to `CCOC(=O)N1CCN(c2c(NC3CCN(Cc4ccccc4)CC3)c(=O)c2=O)CC1`, 7.18%.
To `CCOC(=O)Nc1ccc2c(c1)N(C(=O)CCN1CCN(C)CC1)c1ccccc1S2.Cl` belongs -15.2%.
The value for `Cc1cccn2c(=O)c3cc(C(=O)NCC4CCCO4)c(=N)n(Cc4ccc(F)cc4)c3nc12` (centres unmarked) was -75.7%; that for `CCOC(=O)c1c(NC(=O)CN2CCN(C(=O)c3ccco3)CC2)sc2c1CCCC2` was -8.72%; that for `COC(=O)CSC1=C(C#N)C(c2ccccc2OC)C(C(=O)OC)C(=O)N1` (centres unmarked) was 15.6%.
As for `COc1cc(CNc2ncc(-c3ccc(Cl)cc3)n2C)cc(OC)c1OC.O=C(O)C(=O)O`, the “hERG current change (%, negative = inhibition) at 10uM” value was -66.9%.
To `COc1ccc(CCNC(=O)Cc2cccc(C(F)(F)F)c2)cc1OC` belongs 5.75%; to `Cc1ccccc1S(=O)(=O)Cc1ccc(C(=O)NCCN(CC(C)C)CC(C)C)o1`, -43.6%; to `COc1ccc(-c2[nH]ncc2CN2CCN(c3ccccn3)CC2)c(OC)c1`, -31.5%.
In the case of `O=C(Nc1nsc(-c2ccccc2)n1)c1ccc(F)cc1`, the “hERG current change (%, negative = inhibition) at 10uM” value is listed as -24.6%.
As for `CCCCc1nc2cc(C(=O)NCc3ccccn3)ccc2o1`, the “hERG current change (%, negative = inhibition) at 10uM” value is reported as 2.61%.
As for `C=CCNC(=O)Nc1cc(Cl)ccc1OC`, the “hERG current change (%, negative = inhibition) at 10uM” value is 7.65%.
In the case of `Cc1cc(C)cc(C(=O)NC(CC(N)=O)c2ccc(NC3CCCC3)c([N+](=O)[O-])c2)c1` (centres unmarked), the “hERG current change (%, negative = inhibition) at 10uM” value is on record as 13.2%.
Turning to `COC(=O)C1=C(C(=O)OC)C(c2cc(Br)ccc2O)c2sc(=O)[nH]c2S1` (centres unmarked), the “hERG current change (%, negative = inhibition) at 10uM” value came out at -47.6%.
The value for `COc1ccc(-c2nc(CN3CCC(C(=O)NC4CC4)CC3)c(C)o2)cc1OC` was -12.8%.
To `CCC(C)C(NC(=O)C1CCC(C)CC1)C(=O)NCCc1ccc(S(N)(=O)=O)cc1` (centres unmarked) belongs 4.32%; to `O=C(c1cc2ncc(CCCl)cn2n1)N1CCCCCC1`, 8.53%.
Turning to `O=C(NCCCn1ccnc1)/C(=C\c1ccc(Br)cc1)NC(=O)c1ccccc1`, the “hERG current change (%, negative = inhibition) at 10uM” value is recorded as -75.8%.
The value for `O=C(NCCN1CCOCC1)/C(=C\c1ccc(F)cc1)NC(=O)c1ccccc1` was -62.3%; that for `CCC1(OC(=O)c2ccccc2)CC(C)N(C)CC1C.Cl` (centres unmarked) was -7.85%; that for `O=C(c1ccc(C(F)(F)F)cc1)C1CCCN(C(=O)CN2CCCC2=O)C1` (centres unmarked) was 0.525%.
Consider `O=C(CN(Cc1ccc(F)cc1)C(=O)CCC(=O)Nc1nccs1)NCc1ccccc1`, for which the “hERG current change (%, negative = inhibition) at 10uM” value is given as -35.6%.
On to `COc1cc2c3c(c1)/C(=C1/SC(=S)NC1=O)C(=O)N3C(C)(C)C=C2C`, for which the “hERG current change (%, negative = inhibition) at 10uM” value is reported as 2.71%.
`CCN1CCN(C(=O)c2ccc(CS(=O)Cc3ccc(C)cc3)o2)CC1` (centres unmarked): the “hERG current change (%, negative = inhibition) at 10uM” value turned out to be 11%.
To `COc1ccc(C(=O)c2c3ccc(OC)cc3[n+]([O-])n2CCCC(N)=O)cc1` belongs -34.9%.
Take `O=C(CCNC(=O)c1ccc([N+](=O)[O-])cc1)Nc1ccccc1N1CCCC1`: the “hERG current change (%, negative = inhibition) at 10uM” value came to -34.6%.
Consider `O=C(COc1ccc(Cl)cc1)NC(=S)Nc1ccccc1N1CCOCC1`, for which the “hERG current change (%, negative = inhibition) at 10uM” value is 17.4%.
To `Cl.O=[N+]([O-])c1ccccc1OCCCN1CCc2ccccc2C1` belongs -49.7%; to `COc1ccc(CNC(=O)COC(=O)c2ccc(OCc3c(C)noc3C)cc2)cc1OC`, 13.8%; to `CN(C)C1(CNC(=O)C2CCN(S(=O)(=O)c3ccccc3C(F)(F)F)CC2)CCCCC1`, -29.8%.
The value for `C=C(C)c1cccc(C(C)(C)NC(=O)NCC2CCCO2)c1` (centres unmarked) was 3.74%.
On to `CN(Cc1ccc(F)cc1)C(=O)c1cc(COc2ccc(-n3cncn3)cc2)on1`, for which the “hERG current change (%, negative = inhibition) at 10uM” value is -78.3%.
Consider `CC1(c2ccccc2)NC(=O)N(CC(=O)Nc2nnc(C3CC3)s2)C1=O` (centres unmarked), for which the “hERG current change (%, negative = inhibition) at 10uM” value is listed as 12.1%.
For `CN1CCN(c2oc(/C=C/c3ccccc3)nc2C#N)CC1`, the “hERG current change (%, negative = inhibition) at 10uM” value is listed as -53.7%.
The value for `Cc1ccccc1-n1nnc2c(=O)oc3ccccc3c21` was 8.96%.
For `CC(=O)C[C@H]1c2cc(C(F)(F)F)ccc2S(=O)(=O)N1C1CCCC1`, the “hERG current change (%, negative = inhibition) at 10uM” value amounted to -12.1%.
As to `O=C(CN1CCN(CC(=O)Nc2ccccc2Cl)CC1)Nc1ccc2c(c1)OCCO2`, the “hERG current change (%, negative = inhibition) at 10uM” value is reported as -68.7%.
Consider `COc1ccccc1NC(=O)CSc1nnc(-c2ccco2)n1Cc1ccco1`, for which the “hERG current change (%, negative = inhibition) at 10uM” value is reported as -65.4%.
Consider `CCn1c(SCC(=O)Nc2ccc(C(C)=O)cc2)nc2nc3c(cc2c1=O)CCCC3`, for which the “hERG current change (%, negative = inhibition) at 10uM” value is -20.5%.
Regarding `O=C(CCNS(=O)(=O)c1cccc2nsnc12)NCCc1ccccc1`, the “hERG current change (%, negative = inhibition) at 10uM” value came out at -4.18%.
`CCCc1ccc2oc(C(=O)N3CCN(C4CCS(=O)(=O)C4)CC3)c(C)c2c1` (centres unmarked): the “hERG current change (%, negative = inhibition) at 10uM” value is -51.3%.
Take `COc1ccc(CC(=O)Nc2c(C(=O)N3CCN(c4ncccn4)CC3)oc3ccccc23)cc1OC`: the “hERG current change (%, negative = inhibition) at 10uM” value is -46.8%.
Take `CCc1csc(CCNC(=O)C2CCC(=O)N(CCc3cccc(F)c3)C2)n1` (centres unmarked): the “hERG current change (%, negative = inhibition) at 10uM” value is listed as -13.4%.
The value for `CC(=O)n1cc(CO)c2ccccc21` was 9.03%.
Take `O=C(CCCn1cc([N+](=O)[O-])cn1)Nc1ccc2c(c1)OCO2`: the “hERG current change (%, negative = inhibition) at 10uM” value turned out to be 4.52%.
For `Cc1cccc(C(=O)N2CCN(Cc3nc4sc5c(c4c(=O)[nH]3)CCCC5)CC2)c1`, the “hERG current change (%, negative = inhibition) at 10uM” value was -58.4%.
In the case of `CC(=O)Nc1cccc(C(=O)Nc2ccc(S(=O)(=O)NC3=NCCCCC3)cc2)c1`, the “hERG current change (%, negative = inhibition) at 10uM” value is 17%.
`CC1CCCN(c2nc(-c3cccnc3)nc3scc(-c4ccccc4)c23)C1` (centres unmarked): the “hERG current change (%, negative = inhibition) at 10uM” value was 11.6%.

The values above are taken from PMC4336329 (PLoS ONE, 2015).
